Measurements published in PubChem BioAssay (NCI).
Several values for one entry are separate records, joined by “and”; a condition that tells them apart may be missing. Identical values can stand only once. This is part of a sample that, as a whole, favours compounds with a hit. Of some 83,000 tested, about 20% had one in any assay.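 How to read the values: 0–100, growth inhibition (40 = 60% inhibited); 0, no net growth; -100 to 0, cell death (-40 = 40% of starting cells died; -100 = all dead).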 Activity calls are given as the source filed them. How the source made its calls: active means growth percent below 10; inactive means the rest.

Key:
Assay in all cases: NCI-60 one-dose screen, 48 h (100 = growth as untreated, 0 = no growth, -100 = all killed)
NCI-H23 lung = settings: 10 µM unless noted
NCI-H226 lung = settings: 10 µM unless noted
HOP-62 NSCLC = settings: 10 µM unless noted
HOP-92 NSCLC = settings: 10 µM
NCI-H522 lung = settings: 10 µM
A549/ATCC NSCLC = settings: 10 µM unless noted
786-0 renal = settings: 10 µM unless noted
COLO 205 colon = settings: 10 µM unless noted
DU-145 prostate = settings: 10 µM unless noted
K-562 leukemia = settings: 10 µM unless noted
MALME-3M melanoma = settings: 10 µM unless noted
MDA-MB-231 breast = settings: 10 µM unless noted
SF-268 CNS = settings: 10 µM unless noted
SF-295 CNS = settings: 10 µM unless noted
SF-539 CNS = settings: 10 µM unless noted
UACC-257 melanoma = settings: 10 µM unless noted
M14 melanoma = settings: 10 µM unless noted
RXF 393 renal = settings: 10 µM unless noted
NCI-H460 lung = settings: 10 µM unless noted
NCI-H322M lung = settings: 10 µM unless noted

Row | SMILES | growth (NCI-H23 lung) | growth (NCI-H226 lung) | growth (HOP-62 NSCLC) | growth (HOP-92 NSCLC) | growth (NCI-H522 lung) | growth (A549/ATCC NSCLC) | growth (786-0 renal) | growth (COLO 205 colon) | growth (DU-145 prostate) | growth (K-562 leukemia) | growth (MALME-3M melanoma) | growth (MDA-MB-231 breast) | growth (SF-268 CNS) | growth (SF-295 CNS) | growth (SF-539 CNS) | growth (UACC-257 melanoma) | growth (M14 melanoma) | growth (RXF 393 renal) | growth (NCI-H460 lung) | growth (NCI-H322M lung)
1 | C/C(=C\c1ccccc1)c1ccccn1 | 107% (inactive) | 90.9% (inactive) | 105% (inactive) | 105% (inactive) | 109% (inactive) | 115% (inactive) | 104% (inactive) | 114% (inactive) | 112% (inactive) | 105% (inactive) | 102% (inactive) | 91% (inactive) | 99.3% (inactive) | 113% (inactive) | 98.1% (inactive) | 105% (inactive) | 108% (inactive) |  |  | 
2 | COc1ccc(Nc2ccc3ccccc3c2)cc1 | 81.5% (inactive) | 81% (inactive) | 67.9% (inactive) |  |  |  | 84.3% (inactive) | 94% (inactive) | 83.2% (inactive) | 31.6% (inactive) |  | 77.9% (inactive) | 81.2% (inactive) | 79.6% (inactive) | 93.1% (inactive) |  | 72.9% (inactive) | 58.6% (inactive) |  | 
3 | CC[C@H](CC[C@@H](C)[C@H]1CC[C@H]2[C@@H]3CC=C4C[C@@H](O)CC[C@]4(C)[C@H]3CC[C@]12C)C(C)C | 5.59% (active) and 96.6% (inactive) | 99.6% (inactive) and 101% (inactive) | 108% (inactive) and 101% (inactive) |  | 18.7% (inactive) and 97% (inactive) |  | 95.3% (inactive) and 106% (inactive) | 103% (inactive) and 107% (inactive) | 114% (inactive) and 103% (inactive) | 106% (inactive) | 106% (inactive) and 104% (inactive) | 115% (inactive) and 97.9% (inactive) | 101% (inactive) and 97.6% (inactive) | 98.3% (inactive) and 101% (inactive) | 92.2% (inactive) and 99.1% (inactive) | 97.5% (inactive) | 103% (inactive) and 106% (inactive) | 104% (inactive) |  | 
4 | O=C1CSC2=NCCN12 | 87.7% (inactive) and 90% (inactive) | 102% (inactive) and 85.5% (inactive) | 90.9% (inactive) and 95.9% (inactive) |  | 59.3% (inactive) and 99.1% (inactive) |  | 80.7% (inactive) and 61.7% (inactive) | 104% (inactive) and 127% (inactive) | 111% (inactive) and 107% (inactive) | 74.2% (inactive) and 76.4% (inactive) | 91.7% (inactive) and 120% (inactive) | 104% (inactive) and 103% (inactive) | 97.4% (inactive) and 96.9% (inactive) | 102% (inactive) and 81% (inactive) | 94.3% (inactive) and 91.7% (inactive) | 71.9% (inactive) and 103% (inactive) | 90.1% (inactive) and 91.6% (inactive) | 81.5% (inactive) and 98.4% (inactive) | 96.3% (inactive) and 99.3% (inactive) | 
5 | Nc1ncnc2c1ncn2C1OC(COP(=O)(O)O)C(O)C1O (stereo not given) | 110% (inactive) | 113% (inactive) | 115% (inactive) |  | 114% (inactive) |  | 105% (inactive) | 130% (inactive) | 120% (inactive) | 119% (inactive) |  | 102% (inactive) | 126% (inactive) |  | 105% (inactive) | 110% (inactive) | 111% (inactive) | 131% (inactive) |  | 
6 | c1ccc(-c2nc3ccccc3s2)cc1 | 88.2% (inactive) |  | 76.3% (inactive) | 82.4% (inactive) |  |  | 105% (inactive) | 110% (inactive) | 113% (inactive) | 102% (inactive) | 97.5% (inactive) | 68.5% (inactive) | 95% (inactive) | 97.9% (inactive) | 96% (inactive) | 98.5% (inactive) | 97.3% (inactive) | 106% (inactive) | 97.5% (inactive) | 81.1% (inactive)
7 | O=C1OC(c2ccccc2)=N/C1=C\c1ccccc1 | 99.8% (inactive) | 90.9% (inactive) | 99.6% (inactive) | 88.7% (inactive) | 108% (inactive) | 95.6% (inactive) | 95.9% (inactive) | 113% (inactive) | 113% (inactive) | 104% (inactive) | 86.4% (inactive) | 111% (inactive) | 103% (inactive) | 99% (inactive) | 99.5% (inactive) | 96.5% (inactive) | 100% (inactive) | 106% (inactive) |  | 
8 | CN(C)CC1CCCCCC(CN(C)C)C1=O (stereo not given) | 97.2% (inactive) | 91.4% (inactive) | 113% (inactive) |  | -42.8% (active) |  | 89.6% (inactive) | -80.9% (active) | 16.3% (inactive) | 0.401% (active) | -29.8% (active) | 86.2% (inactive) | 97% (inactive) | 76.8% (inactive) | 113% (inactive) | 53.1% (inactive) | 77.4% (inactive) | -5.99% (active) |  | 
9 | N#CC(C#N)N=Nc1cc(Cl)ccc1Cl | 106% (inactive) | 104% (inactive) | 104% (inactive) |  | 89.8% (inactive) | 98.4% (inactive) | 102% (inactive) | 110% (inactive) | 111% (inactive) | 95.3% (inactive) |  | 91.7% (inactive) | 95% (inactive) |  | 99.8% (inactive) | 92% (inactive) | 98.5% (inactive) | 115% (inactive) |  | 
10 | CC(=O)OC(C)C(=O)NCC(C)O (stereo not given) | 100% (inactive) |  | 100% (inactive) |  | 109% (inactive) |  | 94.9% (inactive) | 107% (inactive) | 104% (inactive) | 97.9% (inactive) | 108% (inactive) | 124% (inactive) | 100% (inactive) |  | 102% (inactive) | 108% (inactive) | 97.8% (inactive) | 113% (inactive) |  | 
11 | N#CC(C#N)N=Nc1ccc(Cl)cc1 | 36.5% (inactive) | 75.1% (inactive) | 84.9% (inactive) |  | -12.4% (active) |  | 59% (inactive) | -33.9% (active) | 68.2% (inactive) | 10.2% (inactive) | 15.6% (inactive) | 47.2% (inactive) | 84.9% (inactive) | 94.7% (inactive) | 53.1% (inactive) | 20.8% (inactive) | 60.1% (inactive) | 61.4% (inactive) |  | 
12 | Cc1cc(-c2ccc(N=Nc3ccc4c(S(=O)(=O)O)cc(S(=O)(=O)O)c(N)c4c3O)c(C)c2)ccc1N=Nc1ccc2c(S(=O)(=O)O)cc(S(=O)(=O)O)c(N)c2c1O | 81.7% (inactive) | 89.2% (inactive) | 95.7% (inactive) |  | 85.6% (inactive) |  | 101% (inactive) | 111% (inactive) | 105% (inactive) | 90.8% (inactive) | 107% (inactive) | 110% (inactive) | 102% (inactive) | 93.7% (inactive) | 90.8% (inactive) | 105% (inactive) | 118% (inactive) | 101% (inactive) | 111% (inactive) | 
13 | O=C(/C=C/c1ccccc1)c1ccccc1 | 84.6% (inactive) | 126% (inactive) | 94.9% (inactive) |  | 84.8% (inactive) | 96.3% (inactive) | 86.9% (inactive) | 114% (inactive) | 97.7% (inactive) |  | 128% (inactive) | 110% (inactive) | 97.2% (inactive) | 99.1% (inactive) | 88.2% (inactive) | 106% (inactive) | 98.1% (inactive) | 114% (inactive) |  | 
14 | COc1ccc2cc1Oc1ccc(cc1)C[C@H]1c3cc(c(OC)cc3CCN1C)Oc1c(OC)c(OC)cc3c1[C@H](C2)N(C)CC3 | 92.7% (inactive) | 113% (inactive) | 17.7% (inactive) |  | 1.42% (active) |  | 46.3% (inactive) | 44.8% (inactive) | 53.1% (inactive) | -75.4% (active) | 16.3% (inactive) | 8.45% (active) | 78.2% (inactive) | 71.8% (inactive) | -74.4% (active) | 46.2% (inactive) | -78.8% (active) | 47.2% (inactive) | 44.9% (inactive) | 
15 | O=C(O)CCCl | 108% (inactive) | 95.6% (inactive) | 105% (inactive) | 78.4% (inactive) | 112% (inactive) | 104% (inactive) | 120% (inactive) | 119% (inactive) | 114% (inactive) | 111% (inactive) | 115% (inactive) | 125% (inactive) | 108% (inactive) |  | 99.8% (inactive) | 111% (inactive) | 129% (inactive) | 103% (inactive) |  | 
